# Test system: HNSC
# Assay: growth inhibition (% activity, log2 RLU normalised to DMSO / staurosporine); higher = more growth inhibition
# Settings: 33 µM
# Summary of the method: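 For each approved drug, the growth-inhibition value is the replicate median of per-plate normalised CellTiter-Glo data. Luminescence was log2-transformed and expressed as % activity between solvent and positive control wells. Drugs were applied in triplicate at a single final concentration of about 33 μM for 7 days at 37 °C, 5% CO2 to pHGG cell lines and H9-derived neural stem cells.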
row,Structure (SMILES),growth inhibition [%]
1,CNC(=O)c1ccc(N2C(=S)N(c3ccc(C#N)c(C(F)(F)F)c3)C(=O)C2(C)C)cc1F,4.97
2,O=c1oc2cc(O)ccc2s1,2.15
3,CN1CCC(=C2c3ccccc3CC(=O)c3sccc32)CC1,1.53
4,CC1=C(C(=O)OC(C)C)C(c2cccc([N+](=O)[O-])c2)C(C(=O)OC2CN(C(c3ccccc3)c3ccccc3)C2)=C(N)N1 (centres undefined),58
5,C[C@H]1C[C@@H]2[C@H]([C@@H](O)C[C@@]3(C)[C@H]2CC[C@]3(O)C(=O)CO)[C@@]2(C)C=CC(=O)C=C12,-1.14
6,C[C@@H]1CC(=O)NN=C1c1ccc(NN=C(C#N)C#N)cc1,5.57
7,Cc1cnc(NC(=O)C2=C(O)c3ccccc3S(=O)(=O)N2C)s1,0.475
8,CCCCCCCCCCCCCCCC[N+](C)(C)CCN(Cc1ccc(OC)cc1)c1ncccn1,57.8
9,CC(C)OC(=O)OCOP(=O)(CO[C@H](C)Cn1cnc2c(N)ncnc21)OCOC(=O)OC(C)C,0.819
10,C#CCC(Cc1cnc2nc(N)nc(N)c2n1)c1ccc(C(=O)N[C@@H](CCC(=O)O)C(=O)O)cc1 (some centres undefined),56.1
11,CCOC(=O)CCC(=O)O[C@H]1[C@H](O[C@@H]2[C@@H](C)[C@H](O[C@H]3C[C@@](C)(OC)[C@@H](O)[C@H](C)O3)[C@@H](C)C(=O)O[C@H](CC)[C@@](C)(O)[C@H](O)[C@@H](C)C(=O)[C@H](C)C[C@@]2(C)O)O[C@H](C)C[C@@H]1N(C)C,19.9
12,Nc1cc(C(Cl)=C(Cl)Cl)c(S(N)(=O)=O)cc1S(N)(=O)=O,1.89
13,CCCCC(CC)CN=C(N)N=C(N)NCCCCCCNC(N)=NC(N)=NCC(CC)CCCC (centres undefined),67.8
14,C[N+](C)(C)CCCCCC[N+](C)(C)C,11.7
15,CC(C)CN(C[C@@H](O)[C@H](Cc1ccccc1)NC(=O)O[C@H]1CO[C@H]2OCC[C@H]21)S(=O)(=O)c1ccc(N)cc1,-4.53
16,NCCc1c[nH]cn1,-2.23
17,c1ccc2c(CC3=NCCN3)cccc2c1,10
18,C=CCc1cc(OC)c(O)c(C(=O)NCCO)c1,-0.87
19,COc1cc2/c(=N/c3ccc(Br)cc3F)nc[nH]c2cc1OCC1CCN(C)CC1,9.55
20,Clc1ccc(C(Cn2ccnc2)OCc2csc3c(Cl)cccc23)c(Cl)c1 (centres undefined),10.7

row,Structure (SMILES),growth inhibition [%]
1,OCCOCCN1CCN(C2=Nc3ccccc3Sc3ccccc32)CC1,0.74
2,CC(C)(C)c1cc(C(C)(C)C)c(NC(=O)c2c[nH]c3ccccc3c2=O)cc1O,11.9
3,Nc1ccc(/N=N/c2ccccc2)c(N)n1,9.5
4,CC1(C)O[C@@H]2C[C@H]3[C@@H]4CCC5=CC(=O)C=C[C@]5(C)[C@@]4(F)[C@@H](O)C[C@]3(C)[C@]2(C(=O)CO)O1,-2.22
5,C[C@H]1c2cccc(O)c2C(=O)C2=C(O)[C@]3(O)C(=O)C(C(N)=O)=C(O)[C@@H](N(C)C)[C@@H]3[C@@H](O)[C@@H]21,25.5
6,CCc1cc2c(cc1CC)CC(NC[C@H](O)c1ccc(O)c3[nH]c(=O)ccc13)C2,23.5
7,COc1cc2c(cc1O)CC[C@@H]1[C@@H]2CC[C@]2(C)[C@@H](O)CC[C@@H]12,53.5
8,CN(CCOc1ccc(NS(C)(=O)=O)cc1)CCc1ccc(NS(C)(=O)=O)cc1,-6.33
9,NC[C@H](O)c1ccc(O)c(O)c1,-0.629
10,NC(=O)C(c1ccccc1)(c1ccccc1)[C@@H]1CCN(CCc2ccc3c(c2)CCO3)C1,1.33
11,O=C(O)c1ccc(-n2nc(-c3ccccc3O)nc2-c2ccccc2O)cc1,1.36
12,CN(C/C=C/c1ccccc1)Cc1cccc2ccccc12,-1.49
13,CC(C)/N=c1\cc2n(-c3ccc(Cl)cc3)c3ccccc3nc-2cc1Nc1ccc(Cl)cc1,66.1
14,Nc1ccc(C(=O)O)c(O)c1,-0.259
15,CN1CCN(CCCN2c3ccccc3Sc3ccc(Cl)cc32)CC1,13.3
16,O=c1ccn([C@@H]2O[C@H](CO)[C@@H](O)[C@H]2O)c(=O)[nH]1,17.6
17,Oc1c(Cl)cc(Cl)c2cccnc12,44.3
18,COC1C(O)CC(=O)OC(C)CC=CC=CC(OC2CCC(N(C)C)C(C)O2)C(C)CC(CC=O)C1OC1OC(C)C(OC2CC(C)(O)C(O)C(C)O2)C(N(C)C)C1O (centres undefined),-0.2
19,CC[C@H](C)C[C@H](C)CCCCCCCCC(=O)N[C@H]1C[C@@H](O)[C@@H](NCCN)NC(=O)[C@@H]2[C@@H](O)CCN2C(=O)[C@H]([C@H](O)CCN)NC(=O)[C@H]([C@H](O)[C@@H](O)c2ccc(O)cc2)NC(=O)[C@@H]2C[C@@H](O)CN2C(=O)[C@H]([C@@H](C)O)NC1=O,7.21
